The list is not random: actives were taken first. Their share in the collection is about 7.5%.
SMN2 splice enh: SMN2 splice variant enhancement; Potency, µM (titrated, usually from 46.1 µM), most hits filed as activators; HEK293 SMN2-luciferase splicing reporter, luminescence, 30-36 h; hit rate 2.8% among 210,000; further: nearly all actives have a fitted effect of over 55% in size
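HEK293 cells carry an SMN2 […]–luciferase reporter in which exon 7 inclusion puts luciferase in frame. Cells were plated 10-12 h before compound addition, then incubated 30-36 h at 37C. ONE-Glo luminescence was read; sodium butyrate at 4.5 mM final served as control.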
Luc counter: Kinase-Glo luciferase inhibition (counter-screen). Kinase-Glo luciferase, ATP luminescence, 8 min. Potency, µM (top dose mostly 38.3 µM), most hits filed as inhibitors. hit rate 0.28% among 200,000. AID 1379; further: nearly all actives have a fitted effect of over 60% in size
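Substrate mix (final 50 mM imidazole pH 7.2, 50 mM KCl, 7 mM MgCl2, 10 uM ATP, 0.01% Tween 20, 0.05% BSA) plus pin-tool compound, then Kinase-Glo detection mix; 8 min ambient, luminescence read.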
Rab9 promoter act: Rab9 promoter activation; Potency, µM (titrated, usually from 9.22 µM), most hits filed as activators; Huh7 Rab9 promoter-luciferase reporter, luminescence, 24 h; hit rate 2.8% among 320,000; further: nearly all actives have a fitted effect of over 60% in size
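Luciferase signal after 10 min detection reagent at ambient indicates Rab9 promoter upregulation; stably transfected Huh7 cells were treated 24 h with compound in DMSO at 37 °C, 5% CO2.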
FLuc counter: counter-screen for miR-21 project: firefly luciferase inhibitors or activators; P08659; purified FLuc, Km substrates, luminescence inhibition; Potency, µM (titrated, usually from 57.5 µM), actives largely listed as inhibitors; hit rate 6.9% among 360,000; AID 588342; further: nearly all actives have a fitted effect of over 55% in size
Target sequence (P08659 whole entry, looked up): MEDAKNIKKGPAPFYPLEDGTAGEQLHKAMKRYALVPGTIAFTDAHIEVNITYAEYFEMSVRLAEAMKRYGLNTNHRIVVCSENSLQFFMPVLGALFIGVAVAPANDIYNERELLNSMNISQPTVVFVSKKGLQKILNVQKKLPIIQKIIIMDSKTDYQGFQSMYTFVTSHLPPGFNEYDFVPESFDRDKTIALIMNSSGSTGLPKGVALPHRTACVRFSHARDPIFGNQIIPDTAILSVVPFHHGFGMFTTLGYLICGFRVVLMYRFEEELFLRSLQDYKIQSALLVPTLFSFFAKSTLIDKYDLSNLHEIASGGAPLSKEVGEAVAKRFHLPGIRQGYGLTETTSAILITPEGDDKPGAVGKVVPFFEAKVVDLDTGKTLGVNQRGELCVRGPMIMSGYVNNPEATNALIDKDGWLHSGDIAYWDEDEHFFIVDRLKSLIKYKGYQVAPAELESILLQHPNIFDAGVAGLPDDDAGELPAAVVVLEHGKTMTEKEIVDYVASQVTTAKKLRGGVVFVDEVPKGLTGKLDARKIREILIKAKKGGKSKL
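Purified P. pyralis luciferase (10nM final) with 10uM D-luciferin and 10uM ATP (Km levels) in 50mM Tris acetate pH 7.5, 10mM Mg acetate, 0.01% Tween-20, 0.05% BSA; qHTS 6-point titration, ~60 µM downward; luminescence read.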
ELG1 genotoxic: genotoxicity induction in ELG1-luciferase HEK293T cells. HEK293T ELG1-luciferase reporter, luminescence, 16 h. Potency, µM (highest dose often 46 µM), actives largely listed as activators. hit rate 1.3% among 330,000. AID 504466; further: nearly all actives have a fitted effect of over 60% in size
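Cells (2,000/well) expressing the ELG1-luciferase fusion are dosed by pin tool and kept 16 hr at 37 °C, 5% CO2. Signal comes from ONE-Glo luciferase reagent after 30 min at room temperature.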
NPC1 promoter act: NPC1 promoter activation | Huh7 NPC1 promoter luciferase reporter, 24 h | Potency, µM (top dose mostly 9.22 µM), actives largely listed as activators | hit rate 2.4% among 320,000; further: nearly all actives have a fitted effect of over 60% in size
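Huh7 cells stably carrying NPC1 promoter–luciferase, plated in Opti-MEM with 10% FBS for 2 h, were exposed to compound in DMSO for 24 h at 37 °C; luciferase reagent was added for 10 min and luminescence read.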
A number is an active result; . = inactive; ? = inconclusive; / = no result given; [ ] = another dose, or the depositor's remark. The call rests on the fitted dose curve; in most records, active means well fitted curve in the direction sought with a large enough effect; inconclusive means small, poorly fitted or top-dose-only effect, or another doubt; inactive means no such curve, though single readings can be large; an effect the other way counts as inactive or inconclusive.

SMILES | SMN2 splice enh | Luc counter | Rab9 promoter act | FLuc counter | ELG1 genotoxic | NPC1 promoter act
COc1ccc(CCNC(=O)c2cc(-c3ccccc3)on2)cc1OC | . | . | . | . | . | .
COc1ccc2c(c1OC)C(=O)OC2Nc1nc(-c2ccc(-c3ccccc3)cc2)cs1 (stereo not given) | 2.24µM | . | 0.708µM | 1.35µM | 3.26µM | 0.708µM
O=C(CCSc1ccccc1)NCCSCc1ccco1 | / | / | . | 19µM | . | .
O=C(Nc1ccc2c(c1)CN(Cc1ccc(CO)o1)CC2)c1ccc(C(F)(F)F)cc1 | / | / | . | 10.7µM | . | .
CC1Sc2ccc(C(=O)Nc3ncccc3O)cc2NC1=O (stereo not given) | / | / | 0.89µM | 7.6µM | ? | 1.3µM
O=C(CNC(=O)c1cccc([N+](=O)[O-])c1)NC1CCCc2ccccc21 (stereo not given) | / | / | . | . | . | .
CN(C)/N=C/C=C1\CCC/C(=C\c2ccc(F)c(F)c2)C1=O | . | . | . | 21.3µM | . | .
O=C(Nc1ccc(Cn2cccn2)cc1)c1ccc(COc2ccccc2Br)cc1 | . | . | . | 17µM | . | .
O=C(Nc1ccc2c(c1)oc1ccccc12)c1ccc2c(c1)OCO2 | . | . | ? | ? | ? | ?
COc1ccc(/C=C/c2nc3ccccc3n2C)cc1 | 0.32µM | 2.8µM | ? | 0.13µM | ? | ?
CCn1c(-c2cc(-c3ccc(C)c(C)c3)nc3ccccc23)n[nH]c1=S | / | . | . | 3µM | . | .
CCC(=O)N1CCN(c2ccc(NC(=S)NC(=O)c3cc4ccccc4o3)cc2)CC1 | / | / | . | . | . | .
Cc1cc(C(=O)CN2CC(C)OC(C)C2)c(C)n1-c1ccccc1 (stereo not given) | ? | . | ? | ? | 21µM | ?
COc1ccc(NC(=O)c2cc3ccccc3o2)cn1 | / | / | 2.5µM | 13µM | ? | 2.8µM
CCCSc1nc(SCC(=O)NCc2ccccc2)c2c3c(sc2n1)COC(C)(C)C3 | . | . | . | . | . | .
O=C(N/N=C/c1ccccn1)c1cc([N+](=O)[O-])cc([N+](=O)[O-])c1 | . | . | . | . | . | .
Cc1nnc(NC(=O)c2sc3ccccc3c2Cl)s1 | 12.6µM | . | 1µM | 0.379µM | ? | 1.26µM
CC(C)CC(NS(=O)(=O)c1cccc(C(=O)O)c1)C(=O)O (stereo not given) | . | . | . | . | . | .
CC(C)Cn1c(/C=C/c2ccccc2)nc2ccccc21 | / | / | 2.8µM | 4.8µM | . | ?
O=C(Nc1ccc(F)cc1F)c1cc(-c2ccco2)on1 | . | . | . | 4.3µM | ? | .
COc1cc(/C=C2\C(=O)N(CCC#N)N=C2C)ccc1OCC(=O)Nc1ccccc1 | . | . | . | 11µM | ? | .
Cc1cc(OCc2ccc(C(=O)n3cccn3)o2)ccc1Cl | 11µM | . | ? | ? | ? | ?
CCc1ccc2occ(CC(=O)Nc3c(C(=O)c4ccc(C)cc4)oc4ccccc34)c2c1 | . | / | / | . | / | /
CC1CCN(S(=O)(=O)c2ccc3nc(NCc4ccccc4)ccc3c2)CC1 | / | / | / | . | / | /
CCOC(=O)c1cnc2cc(-c3ccc(Br)cc3)nn2c1C | / | / | 2.8µM | ? | ? | ?
SMILES | SMN2 splice enh | Luc counter | Rab9 promoter act | FLuc counter | ELG1 genotoxic | NPC1 promoter act
Cc1ccccc1OCc1nnc(SCC(=O)Nc2ccc(N3CCOCC3)cc2)n1C | / | / | . | ? | . | .
COc1ccc(N(CC(C)C)S(=O)(=O)c2nnc(NC(=O)c3ccco3)s2)cc1 | / | / | . | . | . | .
CCc1ccc(NC(=O)c2ccccc2Br)cc1 | 12.6µM | . | 2µM | 10.7µM | . | 1.41µM
O=C(CSCC(=O)Nc1nc(-c2ccc3c(c2)OCO3)cs1)Nc1nccs1 | / | / | . | ? | . | .
C/C(=N/Nc1nc(C)cc(-c2ccccc2)n1)c1ccco1 | . | . | ? | 15µM | . | ?
COc1cc(OC)cc(C(=O)N2CCC(C(=O)Nc3ccc4c(c3)OCCO4)CC2)c1 | . | . | . | . | . | .
CCOc1cccc2sc(N(Cc3cccnc3)C(=O)c3ccco3)nc12 | / | / | / | . | / | /
O/N=C/c1ccc(OCC(O)COc2ccc(/C=N/O)cc2)cc1 | . | . | . | 15.1µM | . | .
O=C(Nc1cccc(F)c1)Nc1ccc2c(c1)CCC2 | / | / | 2.51µM | 3.38µM | ? | 2.51µM
BrC(Br)C(Br)Br | . | / | / | / | / | /
COc1ccc(Cc2nnc(NC(=O)Nc3ccccc3)s2)cc1OC | / | / | . | . | . | .
COc1ccc2nc(NC(=O)c3cccc(N4C(=O)CCC4=O)c3)sc2c1 | / | / | . | 0.85µM | . | .
COc1ccc(NC(=O)c2cnc(SC)nc2C)c(OC)c1 | / | / | . | . | . | .
COc1cc2c(cc1OC)C(C)N(C(=O)c1cc3c(C)cc(C)cc3[nH]1)CC2 (stereo not given) | / | / | . | . | . | .
Cc1cc(C(=O)O)ccc1NCc1ccncc1 | / | / | . | . | . | .
Cc1cccc(C)c1-n1c(C)cc(/C=N/NC(=O)c2ccncc2)c1C | . | . | . | . | . | .
Cc1cccc(C(=O)OCC(=O)c2ccc(CC(=O)N3CCOCC3)s2)c1C | / | / | . | / | . | .
COc1cc(/C=C2\CCCc3c2nc2ccccc2c3C(=O)O)cc(Br)c1O | / | / | . | ? | . | .
COc1ccc(CNc2nc(-c3ccco3)nn2S(=O)(=O)c2ccc(Cl)cc2)cc1OC | / | / | / | . | / | /
CCN(CC)c1ccc(CNc2ccc3c(c2)ncn3CC)cc1 | / | / | . | . | . | .
O=C(CSc1nc2ccc(NC(=O)CSc3nnnn3-c3ccccc3)cc2s1)Nc1ccccc1 | . | . | . | . | . | .
CCCCc1nn2c(=O)cc(COC(=O)C(C)Oc3ccccc3)nc2s1 (stereo not given) | / | / | / | . | / | /
CCOc1ccc(NC(=O)CSc2nccn2-c2cccc(C)c2C)cc1 | / | / | / | . | / | /
Cc1cc(/C=C2\C(=N)N3C(SCc4ccccc4)=NSC3=NC2=O)c(C)n1Cc1ccccc1 | . | . | . | 21µM | . | .
COc1ccc(C(=O)Nc2cccc(C(=O)N3CCCC3)c2)cc1 | ? | . | . | 15µM | ? | ?
SMILES | SMN2 splice enh | Luc counter | Rab9 promoter act | FLuc counter | ELG1 genotoxic | NPC1 promoter act
CCOC(=O)C1=C(C(F)(F)F)Nc2ncnn2C1c1ccc(OC)cc1OC (stereo not given) | . | . | . | . | . | .
CCOc1ccccc1C(=O)Nc1ccc(-n2nncc2-c2ccccc2)cc1 | / | / | / | . | / | /
CC(=O)Nc1ccc(C(=O)N/N=C/c2cccnc2)cc1 | .[1.84 µM] | . | . | . | . | .
Oc1ccc2c(c1)oc1cc(O)ccc12 | ? | . | . | 19µM | . | .
COc1ccc2c(c1OC)C(=O)N(c1cccc(C)c1)C2 | 14.1µM | . | 1.41µM | 1.51µM | 2.06µM | 1.41µM
N#CCC(=O)Nc1ccc(C(=O)OCC(=O)c2ccc3c(c2)OCCO3)cc1 | . | . | ? | 11µM | . | ?
Cc1ccc(C)c(NC(=O)c2nc(-c3ccccc3)n(-c3ccccc3)n2)c1 | . | . | . | . | . | .
CCOc1ccc(NC(=O)CC2C(=O)N(c3ccc(C)cc3)C(=O)N2CCC2=CCCCC2)cc1 (stereo not given) | . | / | / | . | / | /
